In PubChem BioAssay (NCATS):
Results filed as inconclusive are left out. A number with no mark means an inactive call. The source made the active and inactive calls. The call rests on the fitted dose curve; in most records, active means well fitted cell-killing curve with a large enough effect; inconclusive means small, poorly fitted or top-dose-only effect; inactive means flat fitted curve, though single readings scatter.

Test: qHTS of pediatric cancer cell lines to identify multiple opportunities for drug repurposing: Primary screen for TC32 cells (AID 1347089); further: nearly all actives have a fitted effect of over 60% in size
Settings: TC32 Ewing sarcoma viability, CellTiter-Glo luminescence, 48 h; series mostly up to 45.8 µM; activity change, negative = cytotoxic: at the top concentration
From the text: Drug repurposing or repositioning has been offered as a strategy for drug development in oncology programs. This approach has special potential for childhood cancers and other rare or orphan diseases, where the expected return on new drug development has been a disincentive to pharmaceuticals.
In this project we exploit the poly-pharmacology of drugs to discover new indications via phenotypic screening of a panel of 19 well-characterized cell lines derived from solid tumors seen in children and adolescents. The goal is to identify approved drugs with previously unrecognized anticancer properties that has the potential to reveal new mechanisms and biological processes involved in carcinogenesis or drug resistance. We employed a titration-based paradigm (quantitative high-throughput screening or qHTS), where all compounds were tested at multiple concentrations for their effect on cell viability. Concentration-response curves (CRCs) were derived directly from the primary screen, and both potency and efficacy values were used to identify compounds with robust bioactivity profiles. We screened the NIH Chemical Genomics Center (NCGC) Pharmaceutical Collection (NPC) and Mechanism Interrogation Plate (MIPE) small molecule collections of approved and investigational compounds against these cell lines; and measured metabolically active cells after 48 hours of compound treatment as a proxy for cell viability.
Assay Submitter: Nathalia J. Martinez, National Center for Advancing Translational Sciences, National Institutes of Health, Rockville, MD, USA; email: natalia.martinez@nih.gov
[1] Shen, M et al. Quantitative high-throughput phenotypic screening of pediatric cancer cell lines identifies multiple opportunities for drug repurposing. Oncotarget 2017 Dec 19;9(4):4758-4772. PMID 29435139.
The cells were obtained from University of North Carolina (UNC), Pediatric Preclinical Testing Program (PPT), and Coriell Institute (CI).
qHTS cell viability assay:
Cells were assayed in growth media at a density of 500-1,000 cells/well. Five microliters of cells were dispensed into 1,536-well, white, solid-bottom, TC-treated plates (Greiner Bio One) using a multidrop dispenser and incubated at 37 degrees C, 5% CO2, under a humidified atmosphere for 5 hours. Twenty-three nanoliters of compounds and controls (neutral control DMSO or positive control bortezomib at final concentration of 2.3 uM) were subsequently transferred by Kalypsys pintool. For primary screens, the MIPE collection was tested at 11-point dilutions (final concentrations range from 0.78 nM to 46 µM) and the NPC collection at 8-point dilutions (final concentrations range from 0.59 nM to 46 µM). Compounds tested in follow-up screens were assayed at 11-point dilutions. Cells were incubated for 48 hours, followed by addition of 3 uL of CellTiter-Glo (Promega). After a 15min incubation at room temperature, samples were analyzed for luminescence intensity using a ViewLux High-throughput CCD imager equipped with clear filters.
On the % scale 0 is the no-effect control and ±100 the full control effect; potency means the concentration at half of the fitted maximal effect.

Row | SMILES | activity change, negative = cytotoxic [%] | Potency
1 | OCCNC1CCCc2c1[nH]c1ccc(-c3ccccc3)cc21 (stereo not given) | -6.89 | –
2 | Cc1ccc([N+](=O)[O-])cc1S(=O)(=O)N(C)N=Cc1cnc2ccc(Br)cn12 | – | 0.0829 µM (active)
3 | CC1(C)[C@H](O[C@H]2O[C@H](C(=O)O)[C@@H](O)[C@H](O)[C@H]2O[C@@H]2O[C@H](C(=O)O)[C@@H](O)[C@H](O)[C@H]2O)CC[C@@]2(C)[C@H]1CC[C@]1(C)[C@H]2C(=O)C=C2[C@H]3C[C@@](C)(C(=O)O)CC[C@]3(C)CC[C@]21C | 10.6 | –
4 | CC1(C)O[C@@H]2C[C@H]3[C@@H]4CCC5=CC(=O)C=C[C@]5(C)[C@@H]4[C@@H](O)C[C@]3(C)[C@]2(C(=O)CO)O1 | 10.6 | –
5 | CCC(C(=O)O)C1CCC(C)C(C(C)C(O)C(C)C(=O)C(CC)C2OC3(C=CC(O)[C@@]4(CC[C@](C)(C5CC[C@@](O)(CC)C(C)O5)O4)O3)C(C)CC2C)O1 (stereo not given in full) | – | 5.23 µM (active)
6 | CC(C)(O)CC[C@@H](O)[C@](C)(O)[C@H]1CC[C@@]2(O)C3=CC(=O)[C@@H]4C[C@@H](O)[C@@H](O)C[C@]4(C)[C@@H]3CC[C@]12C | 3.11 | –
7 | COc1ccc(C[C@@H](C)[C@@H](C)Cc2ccc(OC)c(OC)c2)cc1OC | – | 9.3 µM (active)
8 | NS(=O)(=O)OC[C@@H]1C[C@@H](n2ccc3c(N[C@H]4CCc5ccccc54)ncnc32)C[C@H]1O | – | 1.65 µM (active)
9 | O=C(O)[C@H](CC(=O)N1C[C@@H]2CCCC[C@H]2C1)Cc1ccccc1 | 8.88 | –
10 | O=C1NC(O)CCN1[C@@H]1O[C@H](CO)[C@H](O)[C@H]1O (stereo not given in full) | 2.24 | –
11 | Cc1onc(-c2ccccc2)c1C(=O)N[C@@H]1C(=O)N2[C@@H](C(=O)O)C(C)(C)S[C@@H]12 | 8.45 | –
12 | CC[C@H]1OC(=O)[C@H](C)[C@@H](O[C@H]2C[C@@](C)(OC)[C@@H](O)[C@H](C)O2)[C@H](C)[C@@H](O[C@@H]2O[C@H](C)C[C@H](N(C)C)[C@@H]2O)[C@](C)(OC)C[C@@H](C)C(=O)[C@H](C)[C@@H](O)[C@]1(C)O | -3.11 | –
13 | CC(N[C@H]1CCCC[C@H]1NC(=O)c1ccc(Cl)cc1)c1cccc2ccccc12 (stereo not given in full) | 10.2 | –
14 | NC(=O)Nc1cc(-c2ccc(CN3CCOCC3)cc2)sc1C(N)=O | – | 0.523 µM (active)
15 | CCN(CC)CCCCNc1ncc2c(n1)N(C)C(=O)N(c1c(Cl)c(OC)cc(OC)c1Cl)C2 | – | 23.4 µM (active)
16 | CC(C=CC(=O)NO)=C[C@@H](C)C(=O)c1ccc(N(C)C)cc1 | – | 2.34 µM (active)
17 | Cc1ccc2nc(NCCN)c3ncc(C)n3c2c1 | – | 23.4 µM (active)
18 | CC(C)(C)[N+]([O-])=Cc1ccc(S(=O)(=O)O)cc1S(=O)(=O)O | 8.48 | –
19 | CCCCC(=O)O[C@]1(C(=O)CO)[C@@H](C)C[C@H]2[C@@H]3CCC4=CC(=O)C=C[C@]4(C)[C@@]3(F)[C@@H](O)C[C@@]21C | 14.1 | –
20 | COc1cc(C)c(Sc2cnc(NC(=O)c3ccc(CNC(C)C(C)(C)C)cc3)s2)cc1C(=O)N1CCN(C(C)=O)CC1 (stereo not given) | – | 20.8 µM (active)

Row | SMILES | activity change, negative = cytotoxic [%] | Potency
21 | O=[N+]([O-])c1cn2c(n1)OC[C@@H](OCc1ccc(OC(F)(F)F)cc1)C2 | -12.8 | –
22 | Cc1cnc(Nc2ccc(N3CCN(C)CC3)cc2)nc1Nc1cccc(S(=O)(=O)NC(C)(C)C)c1 | – | 10.4 µM (active)
23 | O=C1NC(=O)[C@@H](c2cn3c4c(cccc24)CCC3)[C@H]1c1c[nH]c2ccccc12 | – | 2.34 µM (active)
24 | O=c1[nH]c(=O)n([C@H]2C[C@@H](O)[C@@H](CO)O2)cc1F | – | 0.93 µM (active)
25 | C[C@@H]1C(=O)O[C@H]2CC34[C@H]5C[C@@H](C(C)(C)C)C36[C@H](OC(=O)[C@@H]6O)O[C@@]4(C(=O)O5)[C@]21O (stereo not given in full) | 3.38 | –
26 | NC(=NCCCCCCN=C(N)N=C(N)Nc1ccc(Cl)cc1)N=C(N)Nc1ccc(Cl)cc1 | 4.54 | –
27 | CN[C@H]1[C@@H](O)[C@@H]2O[C@@H]3O[C@H](C)CC(=O)[C@]3(O)O[C@@H]2[C@@H](NC)[C@H]1O | – | 13.1 µM (active)
28 | Nc1cccc2c1C(=O)N(C1CCC(=O)NC1=O)C2=O (stereo not given) | 9.45 | –
29 | CCCCCCCCCCCCCCCC(=O)OC[C@@H](NC(=O)C(Cl)Cl)[C@H](O)c1ccc([N+](=O)[O-])cc1 | 13.6 | –
30 | CCC(C=C[C@@H]1OC(=O)C=C[C@H]1C)=C[C@H](C)CC=CC(C)=C[C@@H](C)C(=O)[C@@H](C)[C@H](O)[C@@H](C)CC(C)=CC(=O)O | – | 0.0777 µM (active)
31 | CC(=O)O[C@H]1C[C@@H]2CC[C@H]3[C@H]4C[C@H]([N+]5(C)CCCCC5)[C@@H](OC(C)=O)[C@@]4(C)CC[C@@H]3[C@@]2(C)C[C@H]1N1CCCCC1 | 5.96 | –
32 | NC(=O)c1ncn([C@@H]2O[C@H](CO)[C@@H](O)[C@@H]2O)c1N | 7.12 | –
33 | O=c1[nH]c(=O)n([C@H]2C[C@@H](O)[C@@H](CO)O2)cc1C=CBr | 4.41 | –
34 | C[C@H](CCC(=O)O)[C@H]1CCC2C3C[C@H](O)[C@@H]4C[C@H](O)CC[C@]4(C)C3CC[C@@]21C (stereo not given in full) | -6.51 | –
35 | Nc1nc(N)c2nc(-c3cccc(O)c3)c(-c3cccc(O)c3)nc2n1 | – | 18.6 µM (active)
36 | Cc1cn([C@@H]2O[C@H](CO)[C@@H](O)[C@H]2F)c(=O)[nH]c1=O | 11.9 | –
37 | COc1cccc2c1C(=O)c1c(O)c3c(c(O)c1C2=O)C[C@@](O)(C(C)=O)C[C@H]3O[C@H]1C[C@H](N)[C@H](O)[C@H](C)O1 | – | 0.234 µM (active)
38 | N#CC(=C(N)Sc1ccc(N)cc1)c1ccccc1C(F)(F)F | 5.32 | –
39 | C=C[C@@H]1CN2CCC1C[C@H]2[C@H](O)c1ccnc2ccc(OC)cc12 (stereo not given in full) | 10 | –
40 | CC[C@]12C=CCN3CC[C@@]4(c5cc([C@@]6(C(=O)OC)C[C@H]7C[C@@H](C(C)(F)F)CN(Cc8c6[nH]c6ccccc86)C7)c(OC)cc5N(C)[C@H]4[C@@](O)(C(=O)OC)[C@H]1OC(C)=O)[C@@H]32 | – | 0.0587 µM (active)
